Assay outcomes (PubChem)
Shown are actives, neighbours in structure and some others; about 11% of the full set was active somewhere.
ALDH1A1 inh: inhibitors of human aldehyde dehydrogenase 1A1; Purified ALDH1A1, NADH fluorescence, propionaldehyde substrate; Potency, µM (highest dose often 75.3 µM), inactives show top-dose activity, negative = inhibition, hits mostly inhibitors; hit rate 7.3% among 220,000; AID 1030; active = well fitted inhibition curve with a large enough effect, not every such curve was filed as active; inconclusive = small, poorly fitted or top-dose-only effect, or another doubt; inactive = no such curve, though single readings can be large or run the other way;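 also: potency is read from the fitted curve at half-maximal effect; plate controls were no enzyme wells and a reference inhibitor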
Target sequence (P00352 whole entry, looked up): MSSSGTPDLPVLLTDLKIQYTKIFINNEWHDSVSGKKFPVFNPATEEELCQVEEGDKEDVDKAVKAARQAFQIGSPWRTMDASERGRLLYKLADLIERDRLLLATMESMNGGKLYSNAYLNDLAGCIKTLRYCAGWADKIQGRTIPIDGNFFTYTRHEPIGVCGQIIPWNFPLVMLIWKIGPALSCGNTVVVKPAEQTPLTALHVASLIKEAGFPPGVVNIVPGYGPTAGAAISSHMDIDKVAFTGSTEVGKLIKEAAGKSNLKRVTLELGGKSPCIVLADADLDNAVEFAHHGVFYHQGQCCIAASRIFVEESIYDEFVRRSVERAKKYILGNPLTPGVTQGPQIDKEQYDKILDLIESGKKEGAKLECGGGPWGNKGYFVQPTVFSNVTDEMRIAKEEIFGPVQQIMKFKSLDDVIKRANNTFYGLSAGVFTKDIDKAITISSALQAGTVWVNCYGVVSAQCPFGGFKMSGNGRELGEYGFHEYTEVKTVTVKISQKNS
IMPase Li inh: membrane-permeable IMPase blocker, potentiated with lithium | Potency, µM (highest dose often 59.4 µM), for inactives: at the highest dose activity, negative = IMPase inhibition, hits mostly inhibitors | CHO-M1 cells, IP1 TR-FRET (IP-One), carbachol + lithium | hit rate 0.35% among 210,000;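 also: IP1 builds up when IMPase is blocked and the TR-FRET signal falls; potency is read from the fitted curve at half-maximal effect; plate controls were basal vehicle for no effect and high inhibitor control for full effect; nearly all actives have a fitted effect of over 50% in size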
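Test compounds were applied to CHO-M1 cells previously cultured for 16–30 h at 2000 per well. A small lithium amount accompanied them; after 30 min at 37C, IP1 was quantified by TR-FRET.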
PNC inhibitor: perinucleolar compartment assembly inhibition | PC3M PTB-GFP, PNC prevalence imaging, 16 h; hits give low values | activity change (PNC), negative = inhibition, % at 10 µM | hit rate 3.1% among 140,000 | AID 2417;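 active = readout at or below -70, meaning at least 70% loss of cells showing the perinucleolar compartment, a nuclear body marking cancer cells; inconclusive = readout between -30 and a set limit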;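 also: plate controls were DMSO wells for no effect and camptothecin positive control wells for full effect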
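PC3M cells stably expressing PTB-GFP, 750–1000 cells/well, treated 16 h at 37 °C with compound (23 nl of library stock), in duplicate. After paraformaldehyde fixation and Hoechst stain, imaged at 20x; PNC prevalence scored by image analysis.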
IMPase inh: cell-permeable inhibitors of inositol monophosphatase (IMPase); inhibition (IP1 accumulation), % at 46.1 µM; 120,000 tested, under 10 active; CHO-M1 cells, IP1 accumulation, HTRF TR-FRET ratio; P97697; active = well fitted curve in the direction sought with a large enough effect in the signal ratio, not every such curve was filed as active; inconclusive = small, poorly fitted or top-dose-only effect, or a change in a side signal; inactive = no such curve, though single readings can be large or run the other way; the % refers to the signal ratio;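 also: cells stimulated with carbachol in lithium chloride buffer; plate controls were DMSO basal wells for no effect and reference inhibitor wells for full effect; higher means more IMPase inhibition seen as more IP1 and lower FRET ratio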
Target sequence (P97697 whole entry, looked up): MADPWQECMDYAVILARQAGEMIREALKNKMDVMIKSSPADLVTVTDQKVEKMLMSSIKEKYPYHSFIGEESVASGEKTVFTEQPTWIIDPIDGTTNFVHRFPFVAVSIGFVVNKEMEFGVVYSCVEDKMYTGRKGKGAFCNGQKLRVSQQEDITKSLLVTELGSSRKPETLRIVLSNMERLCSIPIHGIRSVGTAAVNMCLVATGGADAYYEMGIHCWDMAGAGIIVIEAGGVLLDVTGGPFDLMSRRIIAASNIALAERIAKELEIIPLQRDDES
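Cellular IMPase inhibition is scored as a rise in cytosolic IP1, detected by competitive TR-FRET between d2-labelled IP1 and a europium anti-IP1 antibody. M1-expressing CHO cells were stimulated with carbachol for 30 min at 37C, with lithium (50 mM LiCl) present in the buffer.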
HPGD block: HPGD (human) dehydrogenase inhibition | purified HPGD, NADH fluorescence kinetic, PGE2 substrate | Potency, µM, for inactives: top-dose activity change, negative = inhibition, hits mostly inhibitors | hit rate 4.3% among 150,000 | AID 894; active = well fitted inhibition curve with a large enough effect, not every such curve was filed as active; inconclusive = small, poorly fitted or top-dose-only effect, or another doubt; inactive = no such curve, though single readings can be large or run the other way; also: potency is read from the fitted curve at half-maximal effect
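NADH formation kinetics: reaction with 30 uM PGE2 and 1 mM NAD+ (final), 20 nM enzyme, Tris-HCl pH 8 with Tween 20, after 15 min compound preincubation at room temperature. Fluorescence change, last versus first of five reads.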
NPSR antagonist: neuropeptide S receptor (human) antagonism, cAMP; Q6W5P4; CHO-NPSR cells, cAMP TR-FRET, antagonist mode; Potency, µM (highest dose often 38.3 µM), inactives show at the top dose activity change, negative = inhibition, hits mostly inhibitors; hit rate 1% among 220,000; AID 1461; also: potency is read from the fitted curve at half-maximal effect; nearly all actives have a fitted effect of over 50% in size
Starred values were filed as active, the others as inactive; [ ] = remark or other dose. Unless noted, calls follow the shape of the dose curve; as a rule, active = well fitted curve in the direction sought with a large enough effect; inconclusive = small, poorly fitted or top-dose-only effect, or another doubt; inactive = no such curve, though single readings can be large; an effect the other way counts as inactive or inconclusive. Unless noted, % is scaled to controls: 0 for no effect and ±100 for the full control effect.

How did CCn1c(O)c(C=Nc2ccccc2)sc1=S do in these assays?
ALDH1A1 inh: inconclusive; IMPase Li inh: 14%; NPSR antagonist: -17%

How did O=C(NCc1nc2ccccc2[nH]1)c1cccs1 do in these assays?
ALDH1A1 inh: 3%; IMPase Li inh: -30%[38.3 µM]; PNC inhibitor: -87*; IMPase inh: -11; HPGD block: -6%; NPSR antagonist: 1%[46.1 µM]

What do the screens show for `O=C(NCc1ccccc1)N1CCC(CO)(CCc2ccccc2)CC1`?
ALDH1A1 inh: -3%; IMPase Li inh: 2%; NPSR antagonist: 4%

How did Cc1cccc2nc(-c3cccc(NC(=O)Cc4ccccc4)c3)cn12 do in these assays?
ALDH1A1 inh: inconclusive; IMPase Li inh: 4%; PNC inhibitor: -109*; HPGD block: -24%; NPSR antagonist: 0%

Results for CCOC(=O)c1sc(N(C)C(C)=O)nc1C ?
ALDH1A1 inh: -10%; IMPase Li inh: -2%[38.3 µM]; PNC inhibitor: 25; IMPase inh: 0; HPGD block: 2%; NPSR antagonist: 2%[46.1 µM]

What do the screens show for `O=C(Nc1ccc(F)cc1)N1CCC(c2nc3c(nnn3Cc3ccccc3Cl)c(=O)[nH]2)CC1`?
ALDH1A1 inh: -9%; IMPase Li inh: -1%; NPSR antagonist: -19%

Results for O=C(Nc1cccc2c1CCCC2)C1CCN(c2nnnn2-c2ccccc2)CC1 ?
ALDH1A1 inh: 8.9µM*; IMPase Li inh: 10%; PNC inhibitor: inconclusive; IMPase inh: 10; HPGD block: -10%; NPSR antagonist: inconclusive

What do the screens show for `c1ccc(N2CCOCCOCCOCCOCC2)cc1`?
NPSR antagonist: 4%

How did CCCn1c(=O)c(C(=O)c2ccccc2)nc2ccccc21 do in these assays?
ALDH1A1 inh: -20%; IMPase Li inh: -8%[38.3 µM]; PNC inhibitor: inconclusive; IMPase inh: -5; HPGD block: -2%; NPSR antagonist: -10%[46.1 µM]

What do the screens show for `O=C(N/N=C/c1cc([N+](=O)[O-])ccc1O)c1c[nH]c2ccccc12`?
NPSR antagonist: -1%

How did O=C(O)c1ccccc1N(Cc1ccccc1)C(=O)CO/N=C/c1ccccc1 do in these assays?
ALDH1A1 inh: -1%; IMPase Li inh: 6%; PNC inhibitor: 8; HPGD block: -22%; NPSR antagonist: 8%

How did CCOC(=O)Cc1cnc(NC(=O)c2ccccc2)s1 do in these assays?
ALDH1A1 inh: inconclusive; IMPase Li inh: 1%[38.3 µM]; PNC inhibitor: -7; IMPase inh: -2; HPGD block: -19%; NPSR antagonist: -17%[46.1 µM]

What do the screens show for `O=C(NC1CCCCCC1)c1ccc2c(=O)n3c(nc2c1)CCCCC3`?
ALDH1A1 inh: 10µM*; IMPase Li inh: 12%[38.3 µM]; PNC inhibitor: inconclusive; IMPase inh: -7; HPGD block: -16%; NPSR antagonist: -18%[46.1 µM]

What do the screens show for `COC(=O)Cn1c(=NC(=O)c2ccc([N+](=O)[O-])s2)sc2cc(Br)ccc21`?
ALDH1A1 inh: 8.9µM*; IMPase Li inh: -3%; PNC inhibitor: -93*; HPGD block: -14%; NPSR antagonist: -18%

How did Cn1nnc2cc(C(=O)N3CCCCCC3)ccc21 do in these assays?
ALDH1A1 inh: 1%; IMPase Li inh: 2%; PNC inhibitor: inconclusive; HPGD block: 3.2µM*; NPSR antagonist: 4%[46.1 µM]

How did O=C(NCc1cccc(F)c1)C1CCN(C(=O)c2sccc2-n2cccc2)CC1 do in these assays?
ALDH1A1 inh: 5µM*; IMPase Li inh: 5%; NPSR antagonist: -13%

How did CCN1C(=O)c2ccccc2S(=O)c2ccc(C(=O)N3CCN(C(=O)c4ccco4)CC3)cc21 (centres undefined) do in these assays?
ALDH1A1 inh: 8.9µM*; IMPase Li inh: 18%; PNC inhibitor: inconclusive; IMPase inh: 9; HPGD block: -6%; NPSR antagonist: 19%

What do the screens show for `CC(=O)OCCCNc1cc(SCc2ccco2)c2nonc2c1[N+](=O)[O-]`?
ALDH1A1 inh: 7.9µM*; IMPase Li inh: 20%; PNC inhibitor: 32; IMPase inh: 11; HPGD block: 7.9µM*; NPSR antagonist: -1%[46.1 µM]

Results for O=C(Cn1nc2sc3ccccc3n2c(=O)c1=O)c1cccs1 ?
NPSR antagonist: -15%

Results for Cc1ccc(NC(=O)CSc2nnc(CN3CCOCC3)n2-c2ccccc2)cc1 ?
ALDH1A1 inh: 3.2µM*; IMPase Li inh: 1%; PNC inhibitor: inconclusive; IMPase inh: inconclusive; HPGD block: -6%; NPSR antagonist: 3%[46.1 µM]

What do the screens show for `CC(=O)Cn1cnc2sc(-c3ccccc3)cc2c1=O`?
ALDH1A1 inh: -9%; IMPase Li inh: 3%[38.3 µM]; PNC inhibitor: 11; IMPase inh: 0; HPGD block: -14%; NPSR antagonist: -10%[46.1 µM]

How did Cn1c(=O)n(Cc2ccccc2F)c(=O)c2c1nc1n2CCN1Cc1ccco1 do in these assays?
ALDH1A1 inh: 7.9µM*; IMPase Li inh: -5%; NPSR antagonist: -20%

Results for O=C(NCc1ccco1)c1ccc2c(c1)N(Cc1ccccc1)C(=O)CS2 ?
ALDH1A1 inh: 0%; IMPase Li inh: 51%[38.3 µM]; PNC inhibitor: -10; IMPase inh: 18; HPGD block: -5%; NPSR antagonist: -28%[46.1 µM]

How did Cc1ccc2nc(NCC(N)=O)nc(-c3ccccc3)c2c1 do in these assays?
ALDH1A1 inh: inconclusive; NPSR antagonist: 30%

How did O=C(O)c1ccc(N2C(=O)/C(=C\c3ccccc3)N=C2c2ccccc2)cc1 do in these assays?
NPSR antagonist: 6.3µM*

Results for COc1ccc2c(c1)[C@]1(C)CCC(=O)C[C@H]1CC2 ?
ALDH1A1 inh: 2.8µM*; IMPase Li inh: -2%; HPGD block: -12%

What do the screens show for `CCOC(=O)c1[nH]c(COC(=O)C2CC(=O)N(Cc3ccccc3)C2)c(C(=O)OCC)c1C` (centres undefined)?
ALDH1A1 inh: 40µM*; IMPase Li inh: 45%[38.3 µM]; PNC inhibitor: 41; IMPase inh: 10; HPGD block: 28µM*; NPSR antagonist: -20%[46.1 µM]
